From the supplement of paper PMC11732987, “Enantioselective OTUD7B fragment discovery through chemoproteomics screening and high-throughput optimisation” (Communications Chemistry, 2025)
A number with no mark means an inactive call.

Compound: OC1CN(Cc2sccc12)C(=O)CCl
Assay: log2 ratio of Biotin-Ahx-Ub-VS probe labelling (compound/DMSO); higher = less target engagement, active = hit call of the paper (q ≤ 0.05, log2 ratio ≤ -1)
Conditions: compound concentration: 50uM; treatment time: 3 h
Method: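 Round 2 competitive ABPP in HEK293T lysate. Purified HTC-D2B compounds were tested at 50 and 200 µM for 3 h, followed by Biotin-Ahx-Ub-VS enrichment and diaPASEF LC-MS/MS. Values are the average log2 ratio (compound/DMSO) from an unpaired t-test (n=3 treated, n=26 DMSO).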

Sequence of UniProt Q93008 (Q93008 whole entry): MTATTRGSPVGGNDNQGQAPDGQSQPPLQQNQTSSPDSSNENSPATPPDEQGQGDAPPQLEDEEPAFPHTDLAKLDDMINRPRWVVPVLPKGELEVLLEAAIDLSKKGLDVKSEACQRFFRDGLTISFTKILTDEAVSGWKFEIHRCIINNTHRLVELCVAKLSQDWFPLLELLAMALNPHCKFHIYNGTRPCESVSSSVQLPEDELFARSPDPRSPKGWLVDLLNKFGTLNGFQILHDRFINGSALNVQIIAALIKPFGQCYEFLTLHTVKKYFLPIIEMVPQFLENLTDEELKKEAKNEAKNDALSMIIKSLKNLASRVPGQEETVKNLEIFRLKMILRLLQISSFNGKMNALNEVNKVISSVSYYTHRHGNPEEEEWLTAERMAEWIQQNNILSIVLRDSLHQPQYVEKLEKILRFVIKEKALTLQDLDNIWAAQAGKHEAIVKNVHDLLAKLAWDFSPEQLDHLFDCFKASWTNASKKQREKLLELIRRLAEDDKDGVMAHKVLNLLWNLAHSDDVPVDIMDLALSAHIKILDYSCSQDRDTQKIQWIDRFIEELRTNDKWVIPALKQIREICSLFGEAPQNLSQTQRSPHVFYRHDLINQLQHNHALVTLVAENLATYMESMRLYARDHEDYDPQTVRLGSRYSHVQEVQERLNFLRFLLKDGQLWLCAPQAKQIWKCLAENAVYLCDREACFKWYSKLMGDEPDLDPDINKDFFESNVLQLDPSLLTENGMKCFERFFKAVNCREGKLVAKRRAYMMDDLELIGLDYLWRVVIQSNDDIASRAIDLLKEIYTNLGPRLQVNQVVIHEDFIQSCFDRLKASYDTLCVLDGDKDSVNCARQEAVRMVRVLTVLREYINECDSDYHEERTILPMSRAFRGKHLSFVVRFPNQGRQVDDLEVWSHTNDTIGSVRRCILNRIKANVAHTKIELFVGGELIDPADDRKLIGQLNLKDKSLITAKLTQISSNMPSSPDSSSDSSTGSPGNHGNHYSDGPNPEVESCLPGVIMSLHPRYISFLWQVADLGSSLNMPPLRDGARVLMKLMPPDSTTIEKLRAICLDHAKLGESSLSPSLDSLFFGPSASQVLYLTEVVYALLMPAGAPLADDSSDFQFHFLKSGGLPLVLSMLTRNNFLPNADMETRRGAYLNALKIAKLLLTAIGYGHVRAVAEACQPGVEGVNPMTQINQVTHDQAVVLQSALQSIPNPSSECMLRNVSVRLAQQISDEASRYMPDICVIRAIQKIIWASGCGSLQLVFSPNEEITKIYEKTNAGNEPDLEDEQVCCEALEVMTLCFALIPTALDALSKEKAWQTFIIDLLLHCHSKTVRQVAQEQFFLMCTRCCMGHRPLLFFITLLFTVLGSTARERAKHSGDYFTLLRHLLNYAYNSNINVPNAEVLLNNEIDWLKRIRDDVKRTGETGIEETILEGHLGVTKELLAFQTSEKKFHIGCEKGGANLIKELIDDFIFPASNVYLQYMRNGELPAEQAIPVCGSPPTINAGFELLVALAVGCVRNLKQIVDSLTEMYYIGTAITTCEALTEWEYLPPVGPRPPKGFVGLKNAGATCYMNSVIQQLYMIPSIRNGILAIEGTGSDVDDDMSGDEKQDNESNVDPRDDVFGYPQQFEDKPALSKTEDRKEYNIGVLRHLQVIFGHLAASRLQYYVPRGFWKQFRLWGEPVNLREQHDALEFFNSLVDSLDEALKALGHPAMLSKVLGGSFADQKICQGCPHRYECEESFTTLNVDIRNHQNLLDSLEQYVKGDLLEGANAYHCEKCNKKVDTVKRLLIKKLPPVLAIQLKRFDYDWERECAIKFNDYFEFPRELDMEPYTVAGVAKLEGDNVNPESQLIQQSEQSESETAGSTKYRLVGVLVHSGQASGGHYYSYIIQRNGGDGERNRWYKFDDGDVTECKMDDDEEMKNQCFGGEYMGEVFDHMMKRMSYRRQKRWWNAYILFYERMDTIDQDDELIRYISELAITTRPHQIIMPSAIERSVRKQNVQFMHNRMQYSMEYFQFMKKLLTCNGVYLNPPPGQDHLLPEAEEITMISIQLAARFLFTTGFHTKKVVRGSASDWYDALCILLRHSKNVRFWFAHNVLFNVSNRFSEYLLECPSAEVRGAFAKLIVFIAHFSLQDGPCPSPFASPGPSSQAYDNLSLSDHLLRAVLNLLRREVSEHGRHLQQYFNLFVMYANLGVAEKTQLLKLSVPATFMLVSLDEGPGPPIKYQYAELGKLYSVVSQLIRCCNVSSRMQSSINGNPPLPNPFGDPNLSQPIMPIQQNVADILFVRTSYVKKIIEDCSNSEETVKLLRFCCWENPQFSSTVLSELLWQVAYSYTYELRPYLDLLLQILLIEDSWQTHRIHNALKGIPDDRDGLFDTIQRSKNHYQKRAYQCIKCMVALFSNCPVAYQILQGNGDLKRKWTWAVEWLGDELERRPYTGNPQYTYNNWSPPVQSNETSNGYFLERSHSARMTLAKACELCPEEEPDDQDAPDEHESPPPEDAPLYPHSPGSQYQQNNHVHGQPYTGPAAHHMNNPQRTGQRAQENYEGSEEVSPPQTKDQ
Sequence of UniProt Q92560 (Q92560 whole entry): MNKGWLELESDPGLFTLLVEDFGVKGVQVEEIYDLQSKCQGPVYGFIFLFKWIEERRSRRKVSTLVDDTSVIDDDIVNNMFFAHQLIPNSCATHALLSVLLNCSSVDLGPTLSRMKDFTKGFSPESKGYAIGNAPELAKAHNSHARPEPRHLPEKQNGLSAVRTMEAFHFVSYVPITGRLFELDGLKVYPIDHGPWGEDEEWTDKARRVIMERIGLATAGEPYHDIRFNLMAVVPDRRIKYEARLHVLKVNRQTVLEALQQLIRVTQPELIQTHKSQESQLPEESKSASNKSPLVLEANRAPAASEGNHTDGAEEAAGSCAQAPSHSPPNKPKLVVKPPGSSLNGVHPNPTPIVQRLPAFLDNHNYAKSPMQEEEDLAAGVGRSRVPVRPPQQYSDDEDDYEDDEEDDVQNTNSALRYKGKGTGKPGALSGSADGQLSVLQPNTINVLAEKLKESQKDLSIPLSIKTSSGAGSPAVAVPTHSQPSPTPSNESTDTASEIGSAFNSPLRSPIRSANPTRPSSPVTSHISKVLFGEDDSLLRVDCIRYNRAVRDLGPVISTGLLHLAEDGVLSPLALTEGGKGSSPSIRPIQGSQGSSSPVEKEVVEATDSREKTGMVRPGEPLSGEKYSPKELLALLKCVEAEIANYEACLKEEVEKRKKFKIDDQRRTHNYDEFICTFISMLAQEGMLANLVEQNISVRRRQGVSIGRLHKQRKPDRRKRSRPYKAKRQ
Sequence of UniProt Q9P275 (Q9P275 whole entry): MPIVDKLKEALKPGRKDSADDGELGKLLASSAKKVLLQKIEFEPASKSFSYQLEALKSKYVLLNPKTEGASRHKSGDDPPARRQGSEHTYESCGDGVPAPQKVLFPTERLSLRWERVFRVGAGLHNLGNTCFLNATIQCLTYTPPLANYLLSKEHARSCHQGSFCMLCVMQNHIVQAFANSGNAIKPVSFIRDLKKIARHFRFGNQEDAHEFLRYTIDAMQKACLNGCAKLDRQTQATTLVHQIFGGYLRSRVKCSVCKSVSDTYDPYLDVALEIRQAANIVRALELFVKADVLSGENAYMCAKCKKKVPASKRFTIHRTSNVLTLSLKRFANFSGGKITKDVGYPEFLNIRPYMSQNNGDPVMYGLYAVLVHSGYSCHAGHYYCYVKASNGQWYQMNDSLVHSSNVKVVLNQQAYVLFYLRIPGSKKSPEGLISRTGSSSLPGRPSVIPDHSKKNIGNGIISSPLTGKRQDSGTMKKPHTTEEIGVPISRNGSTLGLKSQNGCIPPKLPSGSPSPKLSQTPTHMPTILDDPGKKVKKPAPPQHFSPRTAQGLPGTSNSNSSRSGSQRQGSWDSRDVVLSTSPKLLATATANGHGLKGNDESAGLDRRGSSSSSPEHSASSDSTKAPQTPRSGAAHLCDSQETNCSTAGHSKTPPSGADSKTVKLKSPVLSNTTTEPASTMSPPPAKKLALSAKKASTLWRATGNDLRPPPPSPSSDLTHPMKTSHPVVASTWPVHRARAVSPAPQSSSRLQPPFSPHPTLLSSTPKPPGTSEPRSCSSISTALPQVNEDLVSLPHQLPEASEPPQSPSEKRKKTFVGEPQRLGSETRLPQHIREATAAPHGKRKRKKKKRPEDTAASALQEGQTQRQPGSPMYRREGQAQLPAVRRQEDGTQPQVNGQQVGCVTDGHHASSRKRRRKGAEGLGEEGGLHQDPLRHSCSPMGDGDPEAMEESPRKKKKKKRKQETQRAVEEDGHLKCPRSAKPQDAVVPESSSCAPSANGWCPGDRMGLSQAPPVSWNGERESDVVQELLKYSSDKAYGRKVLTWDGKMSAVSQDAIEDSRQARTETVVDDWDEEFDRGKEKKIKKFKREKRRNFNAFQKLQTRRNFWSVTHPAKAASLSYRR
Sequence of UniProt P54252 (P54252 whole entry): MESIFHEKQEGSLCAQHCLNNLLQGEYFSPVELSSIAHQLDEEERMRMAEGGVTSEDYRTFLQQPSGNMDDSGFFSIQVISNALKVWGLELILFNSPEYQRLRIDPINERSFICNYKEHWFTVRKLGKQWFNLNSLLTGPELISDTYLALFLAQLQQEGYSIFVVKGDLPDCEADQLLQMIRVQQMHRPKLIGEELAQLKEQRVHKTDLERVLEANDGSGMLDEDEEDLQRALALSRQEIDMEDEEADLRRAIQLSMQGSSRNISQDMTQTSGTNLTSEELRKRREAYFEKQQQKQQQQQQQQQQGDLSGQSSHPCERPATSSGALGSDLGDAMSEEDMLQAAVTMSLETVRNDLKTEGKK
Sequence of UniProt Q5VVQ6 (Q5VVQ6 whole entry): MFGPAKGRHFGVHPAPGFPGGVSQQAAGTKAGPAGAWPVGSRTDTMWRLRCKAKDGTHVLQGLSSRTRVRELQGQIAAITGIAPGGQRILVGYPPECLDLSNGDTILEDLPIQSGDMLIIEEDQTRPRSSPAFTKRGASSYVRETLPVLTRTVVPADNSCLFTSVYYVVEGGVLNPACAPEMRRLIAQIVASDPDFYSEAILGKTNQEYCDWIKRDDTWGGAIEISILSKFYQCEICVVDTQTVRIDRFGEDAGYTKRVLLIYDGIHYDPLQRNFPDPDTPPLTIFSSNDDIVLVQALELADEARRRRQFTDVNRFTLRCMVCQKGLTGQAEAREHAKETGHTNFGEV

Target	log2 ratio of Biotin-Ahx-Ub-VS probe labelling
OTUD7B (UniProt Q6GQQ9)	-4.49 (active)
USP36 (UniProt Q9P275)	-0.243
ALG13 (UniProt Q9NP73)	0.00409
USP28 (UniProt Q96RU2)	-0.0634
ATXN3 (UniProt P54252)	-0.216
USP7 (UniProt Q93009)	-0.155
USP39 (UniProt Q53GS9)	-0.0158
BAP1 (UniProt Q92560)	-0.416
UniProt Q9UGI0	-0.451
EIF3H (UniProt O15372)	-0.189
USP34 (UniProt Q70CQ2)	-0.156
PSMD7 (UniProt P51665)	-0.579
YOD1 (UniProt Q5VVQ6)	-0.198
UniProt Q5T2D3	-0.17
USP9X (UniProt Q93008)	0.00293
UniProt P51784	0.0374
USP24 (UniProt Q9UPU5)	-0.165
USP8 (UniProt P40818)	-0.266
USP25 (UniProt Q9UHP3)	0.472
USP12 (UniProt O75317)	-0.0752

Same assay, conditions: compound concentration: 200uM; treatment time: 3 h

Target	log2 ratio of Biotin-Ahx-Ub-VS probe labelling
OTUD7B (UniProt Q6GQQ9)	-5.43 (active)
USP36 (UniProt Q9P275)	-0.0665
ALG13 (UniProt Q9NP73)	-0.0817
USP28 (UniProt Q96RU2)	-0.321
ATXN3 (UniProt P54252)	-0.0796
USP7 (UniProt Q93009)	-0.426
USP39 (UniProt Q53GS9)	0.0541
BAP1 (UniProt Q92560)	-0.818
UniProt Q9UGI0	-1.5 (active)
EIF3H (UniProt O15372)	-0.0524
USP34 (UniProt Q70CQ2)	-0.0909
PSMD7 (UniProt P51665)	0.371
YOD1 (UniProt Q5VVQ6)	-0.139
UniProt Q5T2D3	-0.0768
USP9X (UniProt Q93008)	-0.116
UniProt P51784	-0.0603
USP24 (UniProt Q9UPU5)	-0.557
USP8 (UniProt P40818)	-0.144
USP25 (UniProt Q9UHP3)	0.301
USP12 (UniProt O75317)	-0.294
